HT1080 IDH1KD tx: toxicity to HT-1080 IDH1 knockdown cells (counter line); HT-1080 IDH1 knockdown viability, ATP luminescence, 48 h; Potency, µM (highest dose often 46.1 µM), inactives show top-dose activity, negative = toxicity, usual class: cytotoxic; 2% of 360,000 active; AID 686971;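 further: potency means the concentration at half of the fitted maximal effect; 0% = DMSO wells and -100% = cell-free medium wells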
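Cytotoxicity counter-line: IDH1KD HT-1080, 48 h, CellTiter-Glo. Curves classed by r2, magnitude and activity.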
12-LOX inh: ALOX12 (human) lipoxygenase inhibition. 1.1% of 580,000 active. purified 12hLO, xylenol orange hydroperoxide absorbance. P18054. AID 1671190. Potency, µM (doses to about 108 µM), without a hit: at the highest dose activity change, negative = inhibition, hits mostly inhibitors; further: potency means the concentration at half of the fitted maximal effect
Target sequence (P18054 whole entry, looked up): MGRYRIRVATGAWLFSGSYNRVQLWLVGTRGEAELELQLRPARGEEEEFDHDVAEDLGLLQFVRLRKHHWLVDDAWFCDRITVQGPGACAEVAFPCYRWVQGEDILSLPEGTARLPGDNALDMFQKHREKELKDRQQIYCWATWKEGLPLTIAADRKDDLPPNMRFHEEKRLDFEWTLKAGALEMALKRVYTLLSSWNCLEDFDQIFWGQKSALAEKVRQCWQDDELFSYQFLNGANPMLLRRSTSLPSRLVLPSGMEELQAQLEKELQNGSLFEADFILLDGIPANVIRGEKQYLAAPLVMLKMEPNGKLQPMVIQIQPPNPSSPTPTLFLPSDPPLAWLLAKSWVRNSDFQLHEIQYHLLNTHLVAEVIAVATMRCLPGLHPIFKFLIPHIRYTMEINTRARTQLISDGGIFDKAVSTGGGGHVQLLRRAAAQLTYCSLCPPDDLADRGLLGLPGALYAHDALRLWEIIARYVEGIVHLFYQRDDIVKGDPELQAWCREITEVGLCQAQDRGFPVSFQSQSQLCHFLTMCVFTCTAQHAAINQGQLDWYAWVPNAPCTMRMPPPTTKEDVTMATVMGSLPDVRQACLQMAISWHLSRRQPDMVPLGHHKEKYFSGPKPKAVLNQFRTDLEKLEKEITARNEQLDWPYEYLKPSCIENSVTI
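Purified human 12hLO at 150 nM in 25 mM Hepes, 0.01% Triton X-100, pH 7.0, preincubated 15 min at room temperature with compound. Reaction started with 40 uM arachidonic acid, 30 min at room temperature. Hydroperoxide measured by Fe-xylenol orange, 573/405 nm absorbance ratio.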
HT1080-NT tox: kills 2HG-producing HT-1080-NT fibrosarcoma cells | HT-1080-NT fibrosarcoma viability, CellTiter-Glo ATP luminescence, 48 h | Potency, µM (series often up to 46.1 µM), for inactives: top-dose activity, negative = less viability, hits mostly cytotoxic | 1.6% of 360,000 active;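 further: NT is the 2HG producing partner of a matched IDH1 knockdown line; potency means the concentration at half of the fitted maximal effect; 0% = DMSO-treated cells and -100% = media-only wells without cells; nearly all actives have a fitted effect of over 55% in size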
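Luminescent CellTiter-Glo readout after 48 hours of compound exposure at 37 degrees C defined viability of HT-1080-NT cells. Activity was normalized to DMSO wells and cell-free media wells; concentration-response curves were fitted and assigned curve classes.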
IL1B secr inh: inflammasome signaling inhibition, IL-1 beta readout. THP-1 LPS/ATP IL-1B secretion, AlphaLISA, 16 h; hits give low values. activity change, % at 57.5 µM. 4.7% of 360,000 active. AID 743279; in the data active means activity change below about -50%; inconclusive means mostly about -30% to -49%
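Secreted IL-1B measured by AlphaLISA bead assay after 16 h compound exposure of THP-1 cells; compounds (final up to 57.5 uM) added 1 h before LPS (250 ng/mL) and ATP (1.25 mM) stimulation; lower signal means less secretion.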
DT40 TDP1 no CPT: qHTS for Inhibitors of human tyrosyl-DNA phosphodiesterase 1 (TDP1): qHTS in cells in absence of CPT; 15% of 420,000 active; Potency, µM (top dose mostly 46.2 µM), without a hit: top-dose activity change, negative = growth inhibition, usual class: inhibitors; AID 686978, 2013; DT40 Tdp1-/- hTDP1 cells, no CPT, ATP luminescence, 48 h; further: potency means the concentration at half of the fitted maximal effect; nearly all actives have a fitted effect of over 55% in size
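Luminescent ATP content (CellTiter-Glo) served as the growth readout. Knockout chicken DT40 cells expressing human TDP1 were exposed to compounds without camptothecin for a minimum 48 hr at 37 °C.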
DT40 TDP1 CPT: growth inhibition of DT40 Tdp1-/-;hTDP1 cells with camptothecin (screen for TDP1 inhibitors) | chicken DT40 Tdp1-/-;hTDP1 cells + 20 nM CPT, ATP luminescence, 48 h | Potency, µM (titrated, usually from 46.2 µM), inactives show at the highest dose activity change, negative = growth inhibition, usual class: inhibitors | 12% of 420,000 active | AID 686979; further: potency means the concentration at half of the fitted maximal effect; nearly all actives have a fitted effect of over 55% in size
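Cell growth measured by CellTiter-Glo luminescence after a minimum 48 h, 37 C compound exposure with 20 nM CPT in Tdp1-knockout DT40 cells stably expressing hTDP1, seeded 400/well; qHTS titration format.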
Active calls of the source: *; ? = inconclusive; . = no result given; [ ] = remark or other dose. Shown is part of a subset that was picked to be rich in hits. Unless noted, the call rests on the fitted dose curve; in most records, active means well fitted curve in the direction sought with a large enough effect; inconclusive means small, poorly fitted or top-dose-only effect, or another doubt; inactive means no such curve, though single readings can be large; an effect the other way counts as inactive or inconclusive. Unless noted, on the % scale 0 is the no-effect control and ±100 the full control effect.

SMILES	HT1080 IDH1KD tx	12-LOX inh	HT1080-NT tox	IL1B secr inh	DT40 TDP1 no CPT	DT40 TDP1 CPT
COC(=O)C1(CC2CC(c3ccncc3)=NO2)CCN(C(=O)OC(C)(C)C)CC1 (stereo not drawn)	6.2%	-2.1%	7.8%	7.7	20.6µM*	?
Cc1c(Cl)cccc1NC(=S)NCCc1ccc(Cl)cc1	?	25.1µM*	?	.	?	?
COC(=O)c1ccc(OCC2c3cc(OC)c(OC)cc3CCN2C(=O)COc2ccc(Cl)cc2)cc1 (stereo not drawn)	.	5.2%	.	.	29.1µM*	20.6µM*
Cc1ccc(C2Cn3nnc(C(=O)N4CCC(C(=O)Nc5cc(F)cc(F)c5)CC4)c3CO2)cc1 (stereo not drawn)	.	7.5%	.	.	.	.
Cc1cccc(NC(=O)NCCCCc2ccccc2)c1	0.6%	-2.7%	13.9%	-17.8	-12.5%	-20.7%
COc1cccc(NC(=O)CSc2nc3c(=O)[nH]cnc3n2-c2ccc(C)cc2)c1	.	14.5%	.	.	.	.
CCCC(C)C(=O)Nc1nc(C)c(-c2csc(Nc3ccccc3OC)n2)s1 (stereo not drawn)	-0.5%	44.7µM*	2.4%	2.5	23.1µM*	16.4µM*
O=C(CSc1nnc(N2CCCC2)n1-c1cccc(Cl)c1)Nc1ccc2c(c1)OCCCO2	.	28.5%	.	.	.	.
COc1ccc(NC(=O)C2CCC(CNS(=O)(=O)c3cccc4nsnc34)CC2)cc1OC (stereo not drawn)	.	-4.3%	.	.	16.4µM*	?
Cc1[nH]c(C)c2c(=O)n(Cc3ccc(Cl)cc3)ncc12	10.8%	259.2%	-2.7%	-9.4	2.4%	-1.4%
CC(C)CC(=O)Nc1ccnn1C1CCN(C(=O)c2cc(-c3ccccc3)n[nH]2)CC1	.	11.9%	.	.	.	.
O=C1CCNCCCC(c2nc(-c3ccccc3)no2)CCN1 (stereo not drawn)	.	0.1%	.	.	.	.
Cc1nc(SCC(=O)N(C)Cc2ccco2)c2c(C)c(C)sc2n1	?	0.0%	-21.1%	-5.3	?	16.4µM*
COc1cc(CC(=O)NC2CCc3ccccc32)ccc1C (stereo not drawn)	.	-5.8%	.	.	.	.
COC(=O)[C@@]12C[C@@H](CC(=O)NCC34CC5CC(CC(C5)C3)C4)C(=O)N(Cc3ccccc3)C1=CCC(C)(C)C2	?	-28.1%	?	-28.9	20.6µM*	?
Cc1ccccc1C(=O)N1CCC(C(=O)Nc2ccc(S(=O)(=O)N3CCCC3)cc2)CC1	-1.9%	-8.7%	-4.3%	21.0	18.4µM*	?
COc1ccc(C(CNC(=O)c2ccc(C)cc2)N2CCOCC2)cc1 (stereo not drawn)	.	-0.9%	.	.	?	?
Cc1sc(NC(=O)c2ccco2)c(C(c2cccnc2)N2CCN(CCO)CC2)c1C (stereo not drawn)	0.3%	4.7%	-5.7%	-12.0	0.2%	-29.1%
COc1ccc(-n2nc(C(=O)NCC(=O)N3CCN(C)CC3)c3ccccc3c2=O)cc1	-5.5%	-9.3%	-2.8%	-14.3	-10.2%	5.4%
CSc1ccccc1NC(=O)/C(=C/c1ccco1)c1ccccc1	.	50.1µM*	.	.	.	.
CCN(CC)c1ccc(/C=C/c2nccc3ccccc23)cc1	.	.	.	.	12.6µM*	?
Cn1c(=O)c2c(nc(CN3CCc4ccccc4C3)n2Cc2ccccc2)n(C)c1=O	-23.7%	?	-17.5%	-17.4	14.6µM*	23.1µM*
CC(=O)c1c(C)[nH]c(C(=O)OCc2ccc(F)cc2Cl)c1C	-12.7%	5.9%	-0.7%	26.2	13µM*	14.6µM*
Cc1ccnc2c(N3C(=O)C4C5c6ccccc6C(c6ccccc65)C4C3=O)cccc12 (stereo not drawn)	-22.2%	24.8%	0.4%	?	16.4µM*	20.6µM*
COc1ccc(OC)c(Nc2nc(C)nc3c2oc2ccccc23)c1	-3.0%	-28.3%	-4.0%	10.1	20.6µM*	23.1µM*
SMILES	HT1080 IDH1KD tx	12-LOX inh	HT1080-NT tox	IL1B secr inh	DT40 TDP1 no CPT	DT40 TDP1 CPT
CC(NC(=O)CSc1nnc(COc2ccc(Cl)cc2)n1C)c1ccc2ccccc2c1 (stereo not drawn)	.	-27.9%	.	.	.	.
CCCNC(=O)C1COC2(CCN(C(=O)c3cccc(OC)c3)CC2)N1C(=O)c1cccc(F)c1 (stereo not drawn)	.	86.8%	.	.	.	.
CN1CCN(c2nc(-c3ccccc3)nc(-c3ccccc3)c2C#N)CC1	-1.8%	-27.0%	-4.4%	-96.1*	?	?
O=C(c1ccc(Cl)cc1)C(CN1CCCC1)c1ccccc1 (stereo not drawn)	20.6µM*	0.4%	18.4µM*	-98.4*	4.11µM*	4.11µM*
c1ccc2c(c1)nc(N1CCCCCC1)c1ccccc12	-14.7%	?	0.0%	47.5	?	?
CN(C)[C@@H]1C[C@@H](CO)N(Cc2cc(=O)n3c4c(cccc24)CCC3)C1	.	7.1%	.	.	.	.
Cc1nc(SCC(=O)NC(C)(C#N)C2CC2)c2c(-c3cccs3)csc2n1 (stereo not drawn)	1.1%	-6.8%	-15.3%	-58.9*	?	?
CCOC(=O)C1=CCN(S(=O)(=O)c2ccccc2F)C1c1cccc(Br)c1 (stereo not drawn)	?	191.9%	?	15.8	?	?
Clc1ccc(C=NNc2ccccn2)c(Cl)c1	?	-17.4%	21.3%	28.9	1.3%	0.4%
COc1ccc(NC(=O)Cn2cnc3sc(C)c(S(=O)(=O)N4CCOCC4)c3c2=O)cc1Cl	-0.2%	-15.7%	-0.1%	-9.4	-24.7%	1.3%
CCOc1ccc(-c2n[nH]c(C)c2-c2ccccc2OC)c(O)c1	?	39.1%	?	-54.6*	?	13µM*
COc1ccc(CCNC(=O)C2CC3Cn4c(nc5cc6ccccc6cc54)C3N2C)cc1 (stereo not drawn)	6.3%	-1.7%	3.1%	-12.0	20.6µM*	14.6µM*
Cc1cc(C)c2sc(N(Cc3cccnc3)C(=O)CCS(=O)(=O)c3ccccc3)nc2c1	.	?	.	.	2.91µM*	4.11µM*
CCc1ccc(C(=O)Nc2cccc(-c3nc4cc(C(C)C)ccc4o3)c2)cc1	.	0.0%	.	.	.	.
Cc1ccc(N2C(=O)CS(=O)(=O)C23C(=O)N(Cc2ccccc2C)c2ccccc23)cc1Cl (stereo not drawn)	.	-28.9%	.	.	?	?
COc1cccc(Nc2nnc(SCC(=O)Nc3sccc3C(N)=O)s2)c1	-3.8%	-8.8%	?	-4.4	8.2µM*	13µM*
Cc1ccc(Cn2c(N)nc3ccccc32)cc1	-3.6%	52.3%	-19.8%	-25.3	9.2µM*	18.4µM*
